The target in this assay is furin, P09958. Nature of the assay: furin cleavage Z-score vs untreated control; higher = more cleavage, active = 3.5 or more, inactive = 1 or less, 8 variable residues between constant flanks. In outline: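 To give the cleavage Z-score, log read counts were set against furin-free reactions, lowess-adjusted and scaled by median absolute deviation. These counts came from PCR adapter-tagged, sequenced DNA released when purified furin cut 8-mer peptides fused to a cDNA oligonucleotide and held on magnetic beads by their N-terminus. Digests were 0.01 ml, 1:10 enzyme:substrate, in 50 mM HEPES pH 7.5 with CaCl2 and NaCl, for 7.5, 15 or 30 min.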
Chain of furin, P09958 (P09958 whole entry, the tested form may be a part): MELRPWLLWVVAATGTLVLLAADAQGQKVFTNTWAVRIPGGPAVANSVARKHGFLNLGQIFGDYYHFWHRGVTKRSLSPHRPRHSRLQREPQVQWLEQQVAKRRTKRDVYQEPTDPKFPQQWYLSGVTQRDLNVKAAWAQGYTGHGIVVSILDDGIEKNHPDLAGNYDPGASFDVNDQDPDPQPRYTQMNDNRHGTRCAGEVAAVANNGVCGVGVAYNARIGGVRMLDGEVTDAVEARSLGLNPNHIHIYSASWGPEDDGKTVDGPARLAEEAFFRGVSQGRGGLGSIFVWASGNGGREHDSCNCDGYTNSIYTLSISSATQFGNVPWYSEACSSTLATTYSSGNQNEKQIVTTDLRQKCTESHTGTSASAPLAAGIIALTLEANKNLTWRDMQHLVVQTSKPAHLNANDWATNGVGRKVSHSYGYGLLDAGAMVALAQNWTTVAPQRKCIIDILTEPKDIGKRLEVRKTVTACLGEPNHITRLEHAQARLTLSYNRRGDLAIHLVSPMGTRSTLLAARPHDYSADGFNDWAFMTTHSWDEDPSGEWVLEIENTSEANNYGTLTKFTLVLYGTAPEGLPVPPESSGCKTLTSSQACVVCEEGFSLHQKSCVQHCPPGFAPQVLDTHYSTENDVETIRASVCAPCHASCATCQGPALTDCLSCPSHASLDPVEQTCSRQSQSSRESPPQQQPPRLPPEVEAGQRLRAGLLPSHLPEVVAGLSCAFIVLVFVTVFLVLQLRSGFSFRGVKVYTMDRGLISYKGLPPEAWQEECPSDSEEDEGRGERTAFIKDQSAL

Some of the results follow. The true hit rate is not given.

As to CATTPCSGSWAGNASASA [HC54], the “furin cleavage Z-score” value is -0.34 (inactive) (7.5 min), -3.09 (inactive) (15 min) and -0.396 (inactive) (30 min).
In the case of CAPPCVIGGAAGNASASA [HC444], the “furin cleavage Z-score” value reads like this: (7.5 min) -0.324 (inactive); (15 min) -0.267 (inactive); (30 min) 0.0653 (inactive).
Regarding CARRRRLRTAAGNASASA [FS-1786], the “furin cleavage Z-score” value (7.5 min) is 2.03, the “furin cleavage Z-score” value (15 min) was 3.9 (active) and the “furin cleavage Z-score” value (30 min) was 4.2 (active).
With CARRRRYALSAGNASASA [FS-2801], the “furin cleavage Z-score” value reads like this: (7.5 min) 5.16 (active); (15 min) 9.42 (active); (30 min) 8.62 (active).
The like results for CARRRRYEGHAGNASASA [FS-2235] were, in that order, 0.411 (inactive), 0.839 (inactive) and -0.246 (inactive).
Take CARRRRLYWGAGNASASA [FS-1787]: the “furin cleavage Z-score” value is, setting by setting: (7.5 min) -0.939 (inactive); (15 min) 0.513 (inactive); (30 min) -1.89 (inactive).
For the sequence CARRRRYKKKAGNASASA [FS-2182], the “furin cleavage Z-score” value is -0.133 (inactive) (7.5 min), -0.187 (inactive) (15 min) and -0.000733 (inactive) (30 min).
Regarding CARRRRYAVAAGNASASA [FS-3232], the “furin cleavage Z-score” value is, setting by setting: (7.5 min) 4.58 (active); (15 min) 6.75 (active); (30 min) 6.05 (active).
On to CALIARDQLEAGNASASA [HC1587], for which the “furin cleavage Z-score” value is 1.19 (7.5 min), -0.286 (inactive) (15 min) and 0.308 (inactive) (30 min).
The like results for CAGTQRLTRAAGNASASA [FS-438] were, in that order, 5.42 (active), 7.11 (active) and 7.04 (active).
Turning to CAGHSRSRRAAGNASASA [FS-241], the “furin cleavage Z-score” value is 9.52 (active) (7.5 min), 9.9 (active) (15 min) and 7.81 (active) (30 min).
CAGRQRKPRPAGNASASA [FS-658]: the “furin cleavage Z-score” value was -0.103 (inactive) (7.5 min), -1.02 (inactive) (15 min) and -0.398 (inactive) (30 min).
The like results for CAGRSRRPRLAGNASASA [FS-594] were, in that order, 5.82 (active), 7.31 (active) and 7.21 (active).
With CACRARGMRAAGNASASA [FS-15], the “furin cleavage Z-score” value runs as follows: (7.5 min) -0.759 (inactive); (15 min) -0.9 (inactive); (30 min) -0.752 (inactive).
In the case of CAGRDAVILLAGNASASA [HC595], the “furin cleavage Z-score” value is -0.947 (inactive) (7.5 min), -0.587 (inactive) (15 min) and -0.719 (inactive) (30 min).
On the same counts, the results for CAGRSRASRGAGNASASA [FS-1591] are 0.169 (inactive), 0.355 (inactive) and 0.871 (inactive).
With CAGRSRSRRAAGNASASA [FS-1205], the “furin cleavage Z-score” value runs as follows: (7.5 min) 11.2 (active); (15 min) 9.2 (active); (30 min) 6.8 (active).
Take CAMERCSQHLAGNASASA [HC1713]: the “furin cleavage Z-score” value reads like this: (7.5 min) 1.58; (15 min) 0.689 (inactive); (30 min) 1.89.
For the sequence CAMLSRFGRFAGNASASA [FS-692], the “furin cleavage Z-score” value (7.5 min) was -0.109 (inactive), the “furin cleavage Z-score” value (15 min) is 0.852 (inactive) and the “furin cleavage Z-score” value (30 min) was 3.08.
Turning to CARLSRFPRFAGNASASA [FS-490], the “furin cleavage Z-score” value is 8.21 (active) (7.5 min), 11.2 (active) (15 min) and 11.1 (active) (30 min).
For CARLSRPDSGAGNASASA [FS-1749], the “furin cleavage Z-score” value (7.5 min) is -0.794 (inactive), the “furin cleavage Z-score” value (15 min) is -0.615 (inactive) and the “furin cleavage Z-score” value (30 min) is -0.815 (inactive).
The like results for CAIPSRRPRFAGNASASA [FS-255] were, in that order, 5.86 (active), 8 (active) and 9.09 (active).
For the sequence CALRHHNLVYAGNASASA [HC1386], the “furin cleavage Z-score” value is 1.49 (7.5 min), 0.243 (inactive) (15 min) and 1.05 (30 min).
For CACINGVCWTAGNASASA [HC697], the “furin cleavage Z-score” value by setting is: (7.5 min) -0.68 (inactive); (15 min) -1.02 (inactive); (30 min) -2.54 (inactive).
For the sequence CALNCNDSLNAGNASASA [HC374], the “furin cleavage Z-score” value (7.5 min) was -1.18 (inactive), the “furin cleavage Z-score” value (15 min) is -0.292 (inactive) and the “furin cleavage Z-score” value (30 min) is -1.02 (inactive).
Take CADAESYSSMAGNASASA [HC1351]: the “furin cleavage Z-score” value is 1.28 (7.5 min), 0.832 (inactive) (15 min) and -0.308 (inactive) (30 min).
On to CAVLRRDVITAGNASASA [FS-2855], for which the “furin cleavage Z-score” value is 0.181 (inactive) (7.5 min), -1.21 (inactive) (15 min) and 0.595 (inactive) (30 min).
With CASPGRSARPAGNASASA [FS-93], the “furin cleavage Z-score” value runs as follows: (7.5 min) -1.18 (inactive); (15 min) -1.19 (inactive); (30 min) -1.31 (inactive).
The like results for CAVLGRKKRTAGNASASA [FS-1102] were, in that order, 8.65 (active), 9.15 (active) and 8.6 (active).
With CASPGRHKRTAGNASASA [FS-380], the “furin cleavage Z-score” value reads like this: (7.5 min) 8.84 (active); (15 min) 8.17 (active); (30 min) 6.66 (active).
Take CATPGDPKRTAGNASASA [FS-510]: the “furin cleavage Z-score” value runs as follows: (7.5 min) -0.0828 (inactive); (15 min) 0.23 (inactive); (30 min) -0.487 (inactive).
On the same counts, the results for CAVLHRNKRTAGNASASA [FS-1661] are 9.47 (active), 9.94 (active) and 9.22 (active).
Turning to CAVLEVVTSTAGNASASA [HC2270], the “furin cleavage Z-score” value is 0.137 (inactive) (7.5 min), -0.489 (inactive) (15 min) and -0.471 (inactive) (30 min).
For the sequence CAISLRFKRTAGNASASA [FS-172], the “furin cleavage Z-score” value (7.5 min) was 7.22 (active), the “furin cleavage Z-score” value (15 min) was 6.1 (active) and the “furin cleavage Z-score” value (30 min) is 6.83 (active).
On the same counts, the results for CAYNPPLVETAGNASASA [HC1307] are -1.06 (inactive), -1.13 (inactive) and -1.23 (inactive).
With CADVEVVTSTAGNASASA [HC2290], the “furin cleavage Z-score” value (7.5 min) was 1.98, the “furin cleavage Z-score” value (15 min) was 0.479 (inactive) and the “furin cleavage Z-score” value (30 min) was 0.627 (inactive).
In the case of CAYSGGDIYHAGNASASA [HC1648], the “furin cleavage Z-score” value runs as follows: (7.5 min) -0.433 (inactive); (15 min) -0.656 (inactive); (30 min) -0.39 (inactive).
Consider CAMHTRCHCGAGNASASA [HC1173], for which the “furin cleavage Z-score” value was -0.571 (inactive) (7.5 min), -2.41 (inactive) (15 min) and -1.42 (inactive) (30 min).
Consider CATRTIASPKAGNASASA [HC704], for which the “furin cleavage Z-score” value runs as follows: (7.5 min) 1.03; (15 min) 0.625 (inactive); (30 min) -0.793 (inactive).
As for CAWRVDGIMHAGNASASA [HC1170], the “furin cleavage Z-score” value (7.5 min) worked out at 1.37, the “furin cleavage Z-score” value (15 min) is 0.67 (inactive) and the “furin cleavage Z-score” value (30 min) was 0.743 (inactive).
Regarding CAELLRKKRTAGNASASA [FS-991], the “furin cleavage Z-score” value (7.5 min) is 5.51 (active), the “furin cleavage Z-score” value (15 min) was 6.85 (active) and the “furin cleavage Z-score” value (30 min) was 6.38 (active).
In the case of CAPPPRKKRTAGNASASA [HC1323], the “furin cleavage Z-score” value reads like this: (7.5 min) 12.7 (active); (15 min) 14.5 (active); (30 min) 10.1 (active).
Take CAELGDDGRTAGNASASA [FS-1627]: the “furin cleavage Z-score” value is -0.885 (inactive) (7.5 min), -0.821 (inactive) (15 min) and -0.581 (inactive) (30 min).
As to CAPPPKSPPVAGNASASA [HC1319], the “furin cleavage Z-score” value is, setting by setting: (7.5 min) -0.03 (inactive); (15 min) -0.325 (inactive); (30 min) 0.671 (inactive).
As for CAILSRAKRPAGNASASA [FS-252], the “furin cleavage Z-score” value is 0.222 (inactive) (7.5 min), -1.38 (inactive) (15 min) and 0.306 (inactive) (30 min).
Take CAIRSGKKRTAGNASASA [FS-669]: the “furin cleavage Z-score” value is -1.71 (inactive) (7.5 min), -0.504 (inactive) (15 min) and -0.845 (inactive) (30 min).
Take CAQLLRKKRPAGNASASA [FS-479]: the “furin cleavage Z-score” value is 2.18 (7.5 min), 1.54 (15 min) and 4.39 (active) (30 min).

Source of the values: the supplement of paper PMC3545927.
